Experimental data as given in PubChem BioAssay AID1159580 (chemical genetic matrix, 2015).
The whole screen tested about 5,500 compounds, of which about 2,000 (36%) were called active. About 18% were inconclusive and are not listed. Rule as the data show it: active = normalized growth mostly below about 0.91 (no sharp cut-off); inconclusive = no clear call, values can overlap the other calls; inactive = mostly above about 0.92. The list shows a part of the results.

Test: chemical genetic growth profiling, strain panel (AID 1159580);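 also: tested at 20 µM; growth read once vehicle control cultures reached saturation at 30 °C; 1 = growth at the plate median or of vehicle wells; lower values mean less growth of the strain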
Settings: growth OD

Measured: normalized growth

CCCN1C[C@H](CSC)C[C@@H]2c3cccc4[nH]cc(c34)C[C@H]21
inactive: S. cerevisiae deletion strains, locus YKL009W, strain mrt4, active compounds read low 1.01 | S. cerevisiae deletion strains, locus YKL068W, active compounds read low 1.02 | S. cerevisiae deletion strains, locus YKL085W, strain MDH1 (second series), active compounds read low 1 | S. cerevisiae deletion strains, locus YKL085W, strain MDH1, active compounds read low 1 | S. cerevisiae deletion strains, locus YKL160W, strain elf1, active compounds read low 1.01 | S. cerevisiae deletion strains, locus YKL190W, strain CNB1, active compounds read low 0.995 | S. cerevisiae deletion strains, locus YKR001C, strain vps1, active compounds read low 1.02 | S. cerevisiae deletion strains, locus YKR026C, strain gcn3, active compounds read low 1.02 | S. cerevisiae deletion strains, locus YKR091W, strain srl3, active compounds read low 0.997 | S. cerevisiae deletion strains, locus YLL001W, strain dnm1, active compounds read low 1 | S. cerevisiae deletion strains, locus YLL026W, active compounds read low 1.01 | S. cerevisiae deletion strains, locus YLL041C, strain sdh2, active compounds read low 0.995 | S. cerevisiae deletion strains, locus YLR027C, strain aat2, active compounds read low 1 | S. cerevisiae deletion strains, locus YLR039C, strain RIC1, active compounds read low 1.11 | S. cerevisiae deletion strains, locus YLR058C, strain SHM2, active compounds read low 1.01 | S. cerevisiae deletion strains, locus YLR102C, strain apc9, active compounds read low 1.03 | S. cerevisiae deletion strains, locus YLR113W, strain HOG1, active compounds read low 1.06 | S. cerevisiae deletion strains, locus YLR221C, strain rsa3, active compounds read low 1 | S. cerevisiae deletion strains, locus YLR258W, strain gsy2, active compounds read low 1.01 | S. cerevisiae deletion strains, locus YLR262C, strain YPT6 (second series), active compounds read low 1.07 | S. cerevisiae deletion strains, locus YLR262C, strain YPT6, active compounds read low 1.09 | S. cerevisiae deletion strains, locus YLR268W, strain sec22, active compounds read low 1 | S. cerevisiae deletion strains, locus YLR320W, strain mms22, active compounds read low 0.984 | S. cerevisiae deletion strains, locus YLR330W, strain CHS5, active compounds read low 0.999 | S. cerevisiae deletion strains, locus YLR342W, strain FKS1 (second series), active compounds read low 1.01 | S. cerevisiae deletion strains, locus YLR342W, strain FKS1, active compounds read low 1 | S. cerevisiae deletion strains, locus YLR357W, strain rsc2, active compounds read low 0.982 | S. cerevisiae deletion strains, locus YLR370C, strain arc18, active compounds read low 1.01 | S. cerevisiae deletion strains, locus YLR371W, strain rom2, active compounds read low 1.02 | S. cerevisiae deletion strains, locus YLR384C, strain iki3, active compounds read low 1 | S. cerevisiae deletion strains, locus YLR418C, strain cdc73, active compounds read low 0.985 | S. cerevisiae deletion strains, locus YML016C, strain PPZ1, active compounds read low 0.998 | S. cerevisiae deletion strains, locus YML032C, strain rad52, active compounds read low 1.03 | S. cerevisiae deletion strains, locus YML120C, strain ndi1, active compounds read low 1.02 | S. cerevisiae deletion strains, locus YML124C, strain tub3, active compounds read low 1.02 | S. cerevisiae deletion strains, locus YMR058W, strain fet3, active compounds read low 0.999 | S. cerevisiae deletion strains, locus YMR078C, strain ctf18, active compounds read low 1.03 | S. cerevisiae deletion strains, locus YMR125W, strain sto1, active compounds read low 1.02 | S. cerevisiae deletion strains, locus YMR129W, active compounds read low 1.02 | S. cerevisiae deletion strains, locus YMR205C, strain PFK2, active compounds read low 1.02 | S. cerevisiae deletion strains, locus YMR223W, strain ubp8, active compounds read low 1.02 | S. cerevisiae deletion strains, locus YMR231W, strain pep5, active compounds read low 1.02 | S. cerevisiae deletion strains, locus YMR263W, strain SAP30, active compounds read low 0.979 | S. cerevisiae deletion strains, locus YMR307W, strain GAS1, active compounds read low 1.03 | S. cerevisiae deletion strains, locus YNL067W, strain RPL9B, active compounds read low 0.975 | S. cerevisiae deletion strains, locus YNL071W, strain lat1, active compounds read low 1.02 | S. cerevisiae deletion strains, locus YNL128W, strain TEP1, active compounds read low 0.984 | S. cerevisiae deletion strains, locus YNL153C, strain GIM3, active compounds read low 0.983 | S. cerevisiae deletion strains, locus YNL183C, strain NPR1, active compounds read low 0.991 | S. cerevisiae deletion strains, locus YNL209W, strain ssb2, active compounds read low 1 | S. cerevisiae deletion strains, locus YNL233W, strain BNI4, active compounds read low 0.981 | S. cerevisiae deletion strains, locus YNL248C, strain rpa49, active compounds read low 0.945 | S. cerevisiae deletion strains, locus YNL250W, strain rad50, active compounds read low 1 | S. cerevisiae deletion strains, locus YNL271C, strain bni1, active compounds read low 1.02 | S. cerevisiae deletion strains, locus YNL298W, strain CLA4, active compounds read low 1.02 | S. cerevisiae deletion strains, locus YNL307C, strain MCK1, active compounds read low 1.03 | S. cerevisiae deletion strains, locus YNL322C, strain KRE1 (second series), active compounds read low 1.01 | S. cerevisiae deletion strains, locus YNL322C, strain KRE1, active compounds read low 1 | S. cerevisiae deletion strains, locus YNR049C, strain mso1, active compounds read low 1.01 | S. cerevisiae deletion strains, locus YNR052C, strain pop2, active compounds read low 1.02 | S. cerevisiae deletion strains, locus YOL006C, strain TOP1, active compounds read low 0.966 | S. cerevisiae deletion strains, locus YOL012C, strain htz1 0.77 | S. cerevisiae deletion strains, locus YOL147C, strain pex11, active compounds read low 1.02 | S. cerevisiae deletion strains, locus YOR001W, strain rrp6, active compounds read low 0.983 | S. cerevisiae deletion strains, locus YOR061W, strain CKA2, active compounds read low 0.992 | S. cerevisiae deletion strains, locus YOR069W, strain VPS5, active compounds read low 0.989 | S. cerevisiae deletion strains, locus YOR070C, strain gyp1, active compounds read low 0.997 | S. cerevisiae deletion strains, locus YOR080W, strain dia2, active compounds read low 1.02 | S. cerevisiae deletion strains, locus YOR083W, strain WHI5, active compounds read low 0.966 | S. cerevisiae deletion strains, locus YOR106W, strain vam3, active compounds read low 1.01 | S. cerevisiae deletion strains, locus YOR136W, strain idh2, active compounds read low 1.02 | S. cerevisiae deletion strains, locus YOR144C, strain elg1, active compounds read low 1.01 | S. cerevisiae deletion strains, locus YOR184W, strain ser1, active compounds read low 1.05 | S. cerevisiae deletion strains, locus YOR231W, strain MKK1, active compounds read low 1.08 | S. cerevisiae deletion strains, locus YOR265W, strain rbl2, active compounds read low 1.02 | S. cerevisiae deletion strains, locus YOR270C, strain vph1, active compounds read low 1.07 | S. cerevisiae deletion strains, locus YOR290C, strain snf2, active compounds read low 1 | S. cerevisiae deletion strains, locus YOR316C, strain cot1, active compounds read low 1.02 | S. cerevisiae deletion strains, locus YPL051W, strain arl3, active compounds read low 1.01 | S. cerevisiae deletion strains, locus YPL055C, strain LGE1, active compounds read low 0.946 | S. cerevisiae deletion strains, locus YPL078C, strain atp4, active compounds read low 1.01 | S. cerevisiae deletion strains, locus YPL106C, strain sse1, active compounds read low 1.03 | S. cerevisiae deletion strains, locus YPL240C, strain hsp82, active compounds read low 1.01 | S. cerevisiae deletion strains, locus YPL241C, strain CIN2, active compounds read low 1.03 | S. cerevisiae deletion strains, locus YPL256C, strain CLN2, active compounds read low 1.06 | S. cerevisiae deletion strains, locus YPR119W, strain clb2, active compounds read low 1.02 | S. cerevisiae deletion strains, locus YPR141C, strain kar3, active compounds read low 1.01 | S. cerevisiae deletion strains, locus YPR163C, strain tif3, active compounds read low 1.02 | S. cerevisiae deletion strains, locus YPR167C, strain met16, active compounds read low 1.02 | S. cerevisiae deletion strains, strain wtn01, active compounds read low 0.995 | S. cerevisiae strains, strain wild type, active compounds read low 0.997
